Screens: PubChem BioAssay, Broad Institute
IDE exosite FP: displaces the probe from the exo-site of human IDE; P14735; purified IDE, FL-6b probe fluorescence polarization; stronger effect = lower value; z-score at 20 µM; 6.3% of 17,000 active; AID 1259349;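 active = z-score of -3 or lower, meaning strong loss of probe binding signal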;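 note: His-tagged human IDE residues 42-1019 made in E. coli with 30 nM FL-6b probe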
Hits are given with their value; n = inactive. The entries come from a sample that favours hits as a whole.

SMILES	IDE exosite FP
N#C[C@H]1[C@H](c2ccc(C#CC3CC3)cc2)[C@H](CO)N1C(=O)Cc1ccccn1	n
COc1ccccc1-c1ccc([C@@H]2[C@H]3CN(S(=O)(=O)c4cn(C)cn4)CCCCN3[C@H]2CO)cc1	-8.45
Cn1cnc(S(=O)(=O)N2CCCCN3[C@H](CO)[C@H](c4ccc(-c5ccc(F)cc5)cc4)[C@H]3C2)c1	n
O=C(Cc1ccccc1)N1CC(=O)N2[C@H](CO)[C@@H](c3ccc(C#Cc4ccccc4)cc3)[C@@H]2C1	n
CCS(=O)(=O)N1CC(=O)N2[C@H](C1)[C@H](c1ccc(C#Cc3cccc(F)c3)cc1)[C@@H]2CO	-5.42
CN1CCN(C(=O)C[C@@H]2CC[C@@H]3[C@H](COC[C@H](O)CN3Cc3cccc(-c4ccncc4)c3)O2)CC1	n
C/C=C/c1ccc([C@H]2[C@@H](CO)N[C@@H]2CN(CC)C(=O)c2ccccn2)cc1	n
COc1ccccc1-c1ccc([C@@H]2[C@@H](CO)N3CCCCN(C(=O)c4ccncc4)C[C@H]23)cc1	n
COc1cccc(C#Cc2ccc([C@@H]3[C@H]4CN(C(=O)C5CC5)CC(=O)N4[C@H]3CO)cc2)c1	n
CCN(C[C@@H]1N[C@@H](CO)[C@@H]1c1ccc(C2=CCCC2)cc1)C(=O)c1ccncc1	n
O=C(c1ccc2c(c1)OCO2)N1CC(=O)N2[C@H](C1)[C@H](c1ccc(C#Cc3ccccc3)cc1)[C@@H]2CO	-3.48
Cc1cccc(-c2ccc([C@@H]3[C@H](CO)N4C(=O)CN(C(=O)c5cnccn5)C[C@@H]34)cc2)c1	-11
O=C(c1ccncc1)N1CC(=O)N2[C@H](CO)[C@@H](c3ccc(/C=C/c4ccccc4)cc3)[C@@H]2C1	n
CO[C@@H]1CN(C)C(=O)c2ccc(NC(=O)NC3CCCCC3)cc2OC[C@@H](C)N(CCc2ccccc2)C[C@H]1C	n
O=C(CN1CCOCC1)N1CCCCN2[C@H](CO)[C@H](c3ccc(/C=C/c4ccccc4)cc3)[C@@H]2C1	-9.3
O=C(c1ccc2c(c1)OCO2)N1CC(=O)N2[C@H](C1)[C@H](c1ccc(-c3ccccc3)cc1)[C@@H]2CO	n
COc1ccccc1NC(=O)N1CC(=O)N2[C@H](CO)[C@H](c3ccc(-c4ccccc4)cc3)[C@@H]2C1	n
O=C1CN(S(=O)(=O)c2cccc(F)c2)C[C@@H]2[C@H](c3ccc(-c4ccccc4)cc3)[C@@H](CO)N12	n
OC[C@H]1[C@@H](c2ccc(C#Cc3ccccc3)cc2)[C@@H]2CN(CC3CCOCC3)CCCCN12	-5.4
COc1ccccc1-c1ccc([C@H]2[C@@H](C#N)N[C@@H]2CO)cc1	n
COc1ccccc1-c1ccccc1[C@@H]1[C@@H](CO)N(C(=O)C2CCC2)[C@H]1C#N	n
CCCC#Cc1ccc([C@@H]2[C@@H](CO)N3C(=O)CN(C(=O)c4cccc(F)c4)C[C@@H]23)cc1	n
CN(C)CC(=O)N1CC(=O)N2[C@@H](CO)[C@H](c3ccc(-c4ccc(C#N)cc4)cc3)[C@@H]2C1	n
Cc1ccccc1S(=O)(=O)N1CCCCN2[C@H](C1)[C@H](c1ccc(-c3cncnc3)cc1)[C@@H]2CO	n
COc1cccc(-c2ccc([C@H]3[C@H]4CN(C(=O)NC(C)C)CCCCN4[C@H]3CO)cc2)c1	-10
SMILES	IDE exosite FP
CS(=O)(=O)Nc1ccc2c(c1)[C@H]1C[C@H](CC(=O)NCCc3ccccc3)O[C@@H](CO)[C@H]1O2	n
CC(C)NC(=O)N1CCCCN2[C@H](C1)[C@H](c1ccc(C#CC3CC3)cc1)[C@@H]2CO	n
O=C(N[C@@H]1CC[C@@H](CCNS(=O)(=O)c2ccc(F)cc2)O[C@H]1CO)C1CCC1	n
CO[C@@H](C(=O)N(C)C[C@H]1OCc2ccccc2-c2ccccc2C(=O)N([C@H](C)CO)C[C@H]1C)c1ccccc1	n
O=C(C[C@@H]1CC[C@H]2NC[C@H](O)COC[C@@H]2O1)NCc1ccc2c(c1)OCO2	n
CCc1csc(N2[C@@H](C#N)[C@H](c3ccc(-c4cccc(F)c4)cc3)[C@@H]2CO)n1	n
CCCNC(=O)C[C@@H]1CC[C@H]2[C@@H](COC[C@H](O)CN2Cc2ccncc2)O1	n
COc1cccc(C#Cc2ccc([C@@H]3[C@@H](CO)N(C(=O)C4CC4)[C@H]3C#N)cc2)c1	n
COc1cccc(C#Cc2ccc([C@H]3[C@@H](CO)N4C(=O)CN(C(C)=O)C[C@@H]34)cc2)c1	-5.1
CCCNC(=O)N1[C@H](CO)[C@H](c2ccccc2)[C@H]1CNC(=O)c1ccccc1	n
CC(C)(O)C#Cc1ccc([C@H]2[C@H](CO)N3CCCCN(C(=O)c4cccnc4)C[C@@H]23)cc1	n
COc1ccc(C(=O)N2C[C@@H]3[C@H](c4ccccc42)[C@H](CO)N3C(=O)NC(C)C)cc1	n
OC[C@@H]1[C@@H](c2ccc(-c3ccccc3F)cc2)[C@H]2CN(Cc3ccncc3)CCCCN12	n
COc1ccc(C#Cc2ccc([C@@H]3[C@@H](CO)N4C(=O)CN(C(=O)c5cccnc5)C[C@H]34)cc2)cc1	n
O=C(c1ccccc1)N1CC(=O)N2[C@H](CO)[C@H](c3ccc(/C=C/c4ccccc4)cc3)[C@@H]2C1	n
